# Experimental data published in paper PMC7862700, “An all-to-all approach to the identification of sequence-specific readers for epigenetic DNA modifications on cytosine”.
# Legend:
# Assay in all cases: DAPPL (digital affinity profiling via proximity ligation, sequencing); 10 mM Tris-HCl pH 7.5, 50 mM NaCl, 1 mM DTT, 4% glycerol, room temperature, 30 min; GST-TFs on glutathione beads, 16-mer random dsDNA library, 0.1% formaldehyde crosslink after washing; high values mean tight binding
# Conditions in all cases: protein: recombinant; tags: N-terminal GST; dsDNA, one strand shown
# ELK1 = molecular target: T1, ELK1 (Homo sapiens, UniProt P19419 1-428)
# T1 sequence: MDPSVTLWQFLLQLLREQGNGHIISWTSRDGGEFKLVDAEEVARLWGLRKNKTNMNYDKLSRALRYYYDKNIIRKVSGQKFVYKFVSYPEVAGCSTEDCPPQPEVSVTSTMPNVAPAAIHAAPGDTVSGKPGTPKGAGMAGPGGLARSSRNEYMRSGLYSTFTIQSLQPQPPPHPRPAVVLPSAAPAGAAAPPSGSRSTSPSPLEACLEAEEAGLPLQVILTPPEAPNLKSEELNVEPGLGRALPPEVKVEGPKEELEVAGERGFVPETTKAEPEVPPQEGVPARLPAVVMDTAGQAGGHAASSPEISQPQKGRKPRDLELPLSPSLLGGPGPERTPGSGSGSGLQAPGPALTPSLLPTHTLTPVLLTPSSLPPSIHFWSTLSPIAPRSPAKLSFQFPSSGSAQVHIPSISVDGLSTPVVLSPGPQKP
# Summary of the method: (§1)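 Binding signal is each hexamer's read frequency for a factor divided by its frequency in the tag-only sample. The factors were GST-fused human transcription factors from yeast, captured on glutathione beads, DNA-barcoded and pooled with that sample. Pools were incubated with 200 nmole of a random double-stranded 16-mer DNA library in Tris/NaCl/DTT/glycerol buffer at room temperature for 30 min, then washed, crosslinked with 0.1% formaldehyde, proximity-ligated with BsaI/T4 ligase (1 h, 37 °C), PCR-amplified and sequenced on an Illumina NextSeq500.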
# ERG = molecular target: T2, ERG (Homo sapiens, UniProt P11308 1-479)
# T2 sequence: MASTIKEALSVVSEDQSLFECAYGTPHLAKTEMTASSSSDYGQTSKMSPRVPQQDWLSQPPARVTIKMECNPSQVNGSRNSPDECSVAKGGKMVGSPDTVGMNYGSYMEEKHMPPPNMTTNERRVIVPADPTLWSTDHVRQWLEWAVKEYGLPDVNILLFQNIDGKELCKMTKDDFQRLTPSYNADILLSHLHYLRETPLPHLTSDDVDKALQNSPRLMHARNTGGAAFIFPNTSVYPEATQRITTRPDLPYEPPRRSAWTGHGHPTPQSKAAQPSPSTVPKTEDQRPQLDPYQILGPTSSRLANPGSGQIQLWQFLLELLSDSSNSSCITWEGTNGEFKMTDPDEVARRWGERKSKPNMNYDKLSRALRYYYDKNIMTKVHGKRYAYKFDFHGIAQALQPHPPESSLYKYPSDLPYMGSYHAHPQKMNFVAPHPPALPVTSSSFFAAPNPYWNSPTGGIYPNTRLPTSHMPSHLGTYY
# Summary of the method: as §1
# ELF1 = ELF1 (Homo sapiens, UniProt P32519 1-619)
# Chain of ELF1 (P32519 whole entry): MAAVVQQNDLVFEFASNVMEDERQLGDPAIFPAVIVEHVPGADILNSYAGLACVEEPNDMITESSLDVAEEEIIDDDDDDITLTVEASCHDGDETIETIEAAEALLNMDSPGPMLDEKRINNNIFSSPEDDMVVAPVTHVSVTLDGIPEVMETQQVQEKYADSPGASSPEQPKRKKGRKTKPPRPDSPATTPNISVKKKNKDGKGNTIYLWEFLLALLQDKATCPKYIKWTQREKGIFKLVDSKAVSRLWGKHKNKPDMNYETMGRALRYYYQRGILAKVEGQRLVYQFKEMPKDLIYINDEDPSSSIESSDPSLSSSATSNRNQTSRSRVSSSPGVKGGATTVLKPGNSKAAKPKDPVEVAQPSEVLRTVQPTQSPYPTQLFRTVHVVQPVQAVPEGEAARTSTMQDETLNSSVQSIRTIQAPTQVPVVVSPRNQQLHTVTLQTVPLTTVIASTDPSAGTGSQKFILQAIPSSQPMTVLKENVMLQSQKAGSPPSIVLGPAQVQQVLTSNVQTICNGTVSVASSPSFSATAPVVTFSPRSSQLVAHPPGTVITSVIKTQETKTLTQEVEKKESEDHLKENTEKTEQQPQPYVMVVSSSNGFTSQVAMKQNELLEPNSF
# Summary of the method: as §1
# EHF = molecular target: T3, EHF (Homo sapiens, UniProt Q9NZC4 1-300)
# T3 sequence: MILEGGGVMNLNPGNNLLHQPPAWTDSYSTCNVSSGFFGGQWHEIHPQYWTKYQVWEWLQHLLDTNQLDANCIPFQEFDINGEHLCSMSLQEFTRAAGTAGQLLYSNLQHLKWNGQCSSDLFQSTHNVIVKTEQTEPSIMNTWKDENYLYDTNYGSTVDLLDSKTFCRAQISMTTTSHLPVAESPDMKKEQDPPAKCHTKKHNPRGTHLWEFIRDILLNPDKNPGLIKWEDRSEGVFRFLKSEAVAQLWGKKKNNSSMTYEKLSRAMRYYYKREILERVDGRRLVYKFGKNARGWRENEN
# Summary of the method: as §1
# SPIB = SPIB (Homo sapiens, UniProt Q01892 1-262)
# Chain of SPIB (Q01892 whole entry): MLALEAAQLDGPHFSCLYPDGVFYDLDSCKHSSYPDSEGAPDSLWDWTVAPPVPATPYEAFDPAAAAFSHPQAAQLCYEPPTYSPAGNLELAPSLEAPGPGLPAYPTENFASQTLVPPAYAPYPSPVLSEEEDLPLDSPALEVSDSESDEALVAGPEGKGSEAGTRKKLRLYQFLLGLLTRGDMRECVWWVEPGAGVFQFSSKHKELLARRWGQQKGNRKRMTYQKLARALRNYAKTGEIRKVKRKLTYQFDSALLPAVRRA
# Summary of the method: as §1
# FEV = molecular target: T4, FEV (Homo sapiens, UniProt Q99581 1-238)
# T4 sequence: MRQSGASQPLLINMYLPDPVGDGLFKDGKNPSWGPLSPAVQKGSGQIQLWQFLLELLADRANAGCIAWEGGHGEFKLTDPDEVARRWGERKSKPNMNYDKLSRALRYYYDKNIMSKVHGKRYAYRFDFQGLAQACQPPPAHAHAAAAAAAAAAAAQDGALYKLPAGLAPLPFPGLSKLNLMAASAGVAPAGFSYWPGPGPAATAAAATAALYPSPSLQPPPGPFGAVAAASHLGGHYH
# Summary of the method: as §1
# ETV5 = ETV5 (Homo sapiens, UniProt P41161 1-510)
# Chain of ETV5 (P41161 whole entry): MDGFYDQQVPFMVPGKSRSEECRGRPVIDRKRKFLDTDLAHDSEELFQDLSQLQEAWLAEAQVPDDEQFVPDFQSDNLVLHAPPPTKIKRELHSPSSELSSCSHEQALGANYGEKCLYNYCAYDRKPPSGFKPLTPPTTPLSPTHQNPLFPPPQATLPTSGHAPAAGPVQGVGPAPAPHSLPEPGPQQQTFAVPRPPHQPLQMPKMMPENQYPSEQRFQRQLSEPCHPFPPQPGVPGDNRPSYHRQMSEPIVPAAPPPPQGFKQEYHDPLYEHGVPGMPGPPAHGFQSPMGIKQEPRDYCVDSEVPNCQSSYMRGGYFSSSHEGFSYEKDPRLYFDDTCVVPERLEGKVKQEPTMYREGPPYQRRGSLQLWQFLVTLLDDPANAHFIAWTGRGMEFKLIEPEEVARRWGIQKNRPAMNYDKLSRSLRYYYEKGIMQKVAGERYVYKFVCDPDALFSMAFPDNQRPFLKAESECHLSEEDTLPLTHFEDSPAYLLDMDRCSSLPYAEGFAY
# Summary of the method: as §1
# ELF4 = ELF4 (Homo sapiens, UniProt Q99607 1-663)
# Chain of ELF4 (Q99607 whole entry): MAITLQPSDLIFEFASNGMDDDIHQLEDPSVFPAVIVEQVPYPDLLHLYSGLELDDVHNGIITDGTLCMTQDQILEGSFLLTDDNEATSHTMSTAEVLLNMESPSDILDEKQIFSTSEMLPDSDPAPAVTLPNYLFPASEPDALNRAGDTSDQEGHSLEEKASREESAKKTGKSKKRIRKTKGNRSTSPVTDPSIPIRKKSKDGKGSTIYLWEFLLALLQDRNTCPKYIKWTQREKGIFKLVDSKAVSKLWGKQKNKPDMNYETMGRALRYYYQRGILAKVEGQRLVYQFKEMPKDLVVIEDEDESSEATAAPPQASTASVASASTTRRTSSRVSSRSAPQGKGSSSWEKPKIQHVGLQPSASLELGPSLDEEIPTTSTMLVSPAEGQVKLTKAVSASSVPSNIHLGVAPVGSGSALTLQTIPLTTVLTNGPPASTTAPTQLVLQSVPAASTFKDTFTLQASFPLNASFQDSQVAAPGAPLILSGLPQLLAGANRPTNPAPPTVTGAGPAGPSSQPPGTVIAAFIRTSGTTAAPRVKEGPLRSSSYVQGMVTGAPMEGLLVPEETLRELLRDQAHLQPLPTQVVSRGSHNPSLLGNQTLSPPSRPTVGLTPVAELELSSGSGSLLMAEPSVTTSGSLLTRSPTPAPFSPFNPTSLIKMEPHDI
# Summary of the method: as §1
# ELK4 = molecular target: T5, ELK4 (Homo sapiens, UniProt P28324-2 1-405)
# T5 sequence: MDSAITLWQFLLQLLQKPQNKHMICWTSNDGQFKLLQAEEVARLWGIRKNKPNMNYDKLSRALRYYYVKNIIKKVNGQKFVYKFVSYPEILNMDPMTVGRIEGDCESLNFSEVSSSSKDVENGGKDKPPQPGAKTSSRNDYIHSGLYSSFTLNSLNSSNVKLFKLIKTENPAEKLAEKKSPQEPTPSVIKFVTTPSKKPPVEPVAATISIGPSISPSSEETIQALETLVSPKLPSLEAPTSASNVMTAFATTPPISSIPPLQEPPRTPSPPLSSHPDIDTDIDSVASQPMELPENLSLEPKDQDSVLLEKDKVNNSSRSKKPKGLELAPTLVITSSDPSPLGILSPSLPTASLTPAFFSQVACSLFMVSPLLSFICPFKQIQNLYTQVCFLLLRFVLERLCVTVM
# Summary of the method: as §1
# ETV1 = ETV1 (Homo sapiens, UniProt P50549 1-477)
# Chain of ETV1 (P50549 whole entry): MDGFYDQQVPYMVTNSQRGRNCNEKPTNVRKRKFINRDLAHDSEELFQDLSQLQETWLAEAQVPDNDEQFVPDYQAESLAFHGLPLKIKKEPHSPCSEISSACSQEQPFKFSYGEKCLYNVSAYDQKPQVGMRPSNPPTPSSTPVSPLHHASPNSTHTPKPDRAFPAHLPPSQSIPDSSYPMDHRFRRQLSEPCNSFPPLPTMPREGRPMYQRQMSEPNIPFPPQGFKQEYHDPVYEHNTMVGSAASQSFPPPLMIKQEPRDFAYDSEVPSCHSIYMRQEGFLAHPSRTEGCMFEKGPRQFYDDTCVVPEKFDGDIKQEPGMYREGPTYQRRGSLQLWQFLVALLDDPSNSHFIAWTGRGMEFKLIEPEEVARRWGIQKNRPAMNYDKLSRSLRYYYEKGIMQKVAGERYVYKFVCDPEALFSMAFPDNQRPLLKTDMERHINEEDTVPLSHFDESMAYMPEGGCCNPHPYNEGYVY
# Summary of the method: as §1
# ERF = molecular target: T6, ERF (Homo sapiens, UniProt P50548 1-548)
# T6 sequence: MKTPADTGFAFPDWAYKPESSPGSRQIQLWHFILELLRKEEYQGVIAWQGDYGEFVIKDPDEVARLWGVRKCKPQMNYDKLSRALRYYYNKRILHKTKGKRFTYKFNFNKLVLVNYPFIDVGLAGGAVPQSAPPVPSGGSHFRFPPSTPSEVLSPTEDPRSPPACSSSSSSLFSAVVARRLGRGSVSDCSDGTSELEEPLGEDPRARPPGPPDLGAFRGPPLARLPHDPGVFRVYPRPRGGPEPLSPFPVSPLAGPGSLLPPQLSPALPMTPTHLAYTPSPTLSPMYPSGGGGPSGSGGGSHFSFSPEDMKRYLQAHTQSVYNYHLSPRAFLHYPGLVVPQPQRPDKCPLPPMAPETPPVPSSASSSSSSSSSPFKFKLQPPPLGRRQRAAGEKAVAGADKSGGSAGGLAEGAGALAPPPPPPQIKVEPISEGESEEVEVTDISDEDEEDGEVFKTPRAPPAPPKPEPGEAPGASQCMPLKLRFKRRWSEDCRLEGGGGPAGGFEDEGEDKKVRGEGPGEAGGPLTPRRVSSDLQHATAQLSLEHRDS
# Summary of the method: as §1
# ETV3L = molecular target: T7, ETV3L (Homo sapiens, UniProt Q6ZN32 1-361)
# T7 sequence: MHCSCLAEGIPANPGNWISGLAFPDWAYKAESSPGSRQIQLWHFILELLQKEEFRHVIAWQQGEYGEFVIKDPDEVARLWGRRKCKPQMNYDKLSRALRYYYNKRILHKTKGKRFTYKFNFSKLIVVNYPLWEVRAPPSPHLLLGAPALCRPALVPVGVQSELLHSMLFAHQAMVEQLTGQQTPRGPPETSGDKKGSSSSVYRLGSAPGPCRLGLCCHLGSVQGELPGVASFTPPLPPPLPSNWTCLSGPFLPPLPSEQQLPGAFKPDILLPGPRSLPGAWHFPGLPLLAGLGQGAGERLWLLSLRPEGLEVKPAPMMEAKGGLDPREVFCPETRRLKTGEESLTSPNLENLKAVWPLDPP
# Summary of the method: as §1
# ETS2 = molecular target: T8, ETS2 (Homo sapiens, UniProt P15036 1-469)
# T8 sequence: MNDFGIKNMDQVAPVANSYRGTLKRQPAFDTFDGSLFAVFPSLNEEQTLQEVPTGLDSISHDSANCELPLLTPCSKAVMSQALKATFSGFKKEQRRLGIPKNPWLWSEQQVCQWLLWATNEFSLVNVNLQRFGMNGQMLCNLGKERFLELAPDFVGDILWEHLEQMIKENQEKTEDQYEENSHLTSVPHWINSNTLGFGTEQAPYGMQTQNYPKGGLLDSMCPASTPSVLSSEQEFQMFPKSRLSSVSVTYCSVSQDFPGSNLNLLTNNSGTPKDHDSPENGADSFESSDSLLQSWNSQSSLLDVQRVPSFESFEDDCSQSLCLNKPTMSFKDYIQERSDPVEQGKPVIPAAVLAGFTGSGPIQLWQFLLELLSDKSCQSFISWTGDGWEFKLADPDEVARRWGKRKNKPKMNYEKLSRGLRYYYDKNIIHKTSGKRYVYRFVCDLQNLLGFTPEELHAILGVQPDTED
# Summary of the method: as §1
# SPDEF = molecular target: T9, SPDEF (Homo sapiens, UniProt O95238 1-335)
# T9 sequence: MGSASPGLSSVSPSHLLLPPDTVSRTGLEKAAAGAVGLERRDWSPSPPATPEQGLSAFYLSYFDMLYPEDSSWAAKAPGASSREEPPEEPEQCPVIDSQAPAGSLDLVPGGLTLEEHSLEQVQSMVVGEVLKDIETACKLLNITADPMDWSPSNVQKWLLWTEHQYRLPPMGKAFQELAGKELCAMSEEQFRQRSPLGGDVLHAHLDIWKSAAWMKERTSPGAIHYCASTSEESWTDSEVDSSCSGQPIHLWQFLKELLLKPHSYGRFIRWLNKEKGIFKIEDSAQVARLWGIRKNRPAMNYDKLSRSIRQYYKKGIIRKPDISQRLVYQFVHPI
# Summary of the method: as §1
# ETV7 = molecular target: T10, ETV7 (Homo sapiens, UniProt Q9Y603 1-341)
# T10 sequence: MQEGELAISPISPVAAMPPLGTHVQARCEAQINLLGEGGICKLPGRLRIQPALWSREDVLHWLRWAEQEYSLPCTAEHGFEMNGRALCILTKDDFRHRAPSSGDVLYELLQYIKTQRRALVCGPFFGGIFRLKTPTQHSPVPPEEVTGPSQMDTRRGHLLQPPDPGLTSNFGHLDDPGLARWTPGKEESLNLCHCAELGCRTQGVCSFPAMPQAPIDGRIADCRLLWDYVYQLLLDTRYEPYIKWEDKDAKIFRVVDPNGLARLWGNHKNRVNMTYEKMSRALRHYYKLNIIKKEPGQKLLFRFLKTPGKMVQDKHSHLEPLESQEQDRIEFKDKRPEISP
# Summary of the method: as §1
# ETV3 = molecular target: T11, ETV3 (Homo sapiens, UniProt P41162-2 1-143)
# T11 sequence: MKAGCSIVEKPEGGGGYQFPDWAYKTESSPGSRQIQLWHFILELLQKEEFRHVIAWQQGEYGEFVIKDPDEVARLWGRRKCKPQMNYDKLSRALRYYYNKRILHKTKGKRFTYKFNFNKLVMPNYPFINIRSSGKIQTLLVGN
# Summary of the method: as §1
# ETV6 = ETV6 (Homo sapiens, UniProt P41212 1-452)
# Chain of ETV6 (P41212 whole entry): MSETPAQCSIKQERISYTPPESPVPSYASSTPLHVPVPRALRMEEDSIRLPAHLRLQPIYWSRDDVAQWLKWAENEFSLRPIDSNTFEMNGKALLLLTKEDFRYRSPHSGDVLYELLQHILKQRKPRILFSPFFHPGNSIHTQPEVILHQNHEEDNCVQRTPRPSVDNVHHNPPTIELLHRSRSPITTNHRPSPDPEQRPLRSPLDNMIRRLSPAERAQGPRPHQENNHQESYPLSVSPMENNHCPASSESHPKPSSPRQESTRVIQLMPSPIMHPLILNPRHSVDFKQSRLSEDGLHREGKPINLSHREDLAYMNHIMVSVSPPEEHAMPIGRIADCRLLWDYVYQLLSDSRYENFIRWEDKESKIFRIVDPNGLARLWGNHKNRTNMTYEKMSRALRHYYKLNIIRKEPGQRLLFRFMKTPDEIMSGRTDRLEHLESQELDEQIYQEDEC
# Summary of the method: as §1
sequence,measurement,setting,value
GGTACA,binding signal,ELK1,"1.08 fold enrichment (6-mer frequency, TF over GST control)"
same,binding signal,ERG,"1.09 fold enrichment (6-mer frequency, TF over GST control)"
same,binding signal,ELF1,"1.03 fold enrichment (6-mer frequency, TF over GST control)"
same,binding signal,EHF,"1.05 fold enrichment (6-mer frequency, TF over GST control)"
same,binding signal,SPIB,"1.11 fold enrichment (6-mer frequency, TF over GST control)"
same,binding signal,FEV,"1.03 fold enrichment (6-mer frequency, TF over GST control)"
same,binding signal,ETV5,"1.05 fold enrichment (6-mer frequency, TF over GST control)"
same,binding signal,ELF4,"1 fold enrichment (6-mer frequency, TF over GST control)"
same,binding signal,ELK4,"1.11 fold enrichment (6-mer frequency, TF over GST control)"
same,binding signal,ETV1,"1.07 fold enrichment (6-mer frequency, TF over GST control)"
same,binding signal,ERF,"1.09 fold enrichment (6-mer frequency, TF over GST control)"
same,binding signal,ETV3L,"1.04 fold enrichment (6-mer frequency, TF over GST control)"
same,binding signal,ETS2,"1.03 fold enrichment (6-mer frequency, TF over GST control)"
same,binding signal,SPDEF,"1.11 fold enrichment (6-mer frequency, TF over GST control)"
same,binding signal,ETV7,"1.11 fold enrichment (6-mer frequency, TF over GST control)"
same,binding signal,ETV3,"1.09 fold enrichment (6-mer frequency, TF over GST control)"
same,binding signal,ETV6,"1.11 fold enrichment (6-mer frequency, TF over GST control)"
